Bioassay records (PubChem)
This is a sample that favours compounds with a hit; in the whole collection about 2.4% have one here.
WRN helicase inh: inhibitors of human WRN helicase | Potency, µM (titrated, usually from 114 µM), for inactives: at the top dose activity change, negative = inhibition, hits mostly inhibitors | WRN helicase unwinding, fluorescent forked duplex, kinetic | Q14191 | actives 0.46% (n = 360,000); further: on the % scale 0 is the no-effect control and ±100 the full control effect; nearly all actives have a fitted effect of over 55% in size
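WRN at 20 nM final preincubated with compound 15 min at room temperature; reaction started with 100 nM fluorophore/quencher forked duplex oligonucleotide and 2 mM ATP final. Unwinding followed kinetically by red fluorescence (ex 525, em 598 nm).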
FEN1 inh: blocks human flap endonuclease 1; actives 0.35% (n = 390,000); Potency, µM (doses to about 114 µM), for inactives: top-dose activity change, negative = inhibition, most hits filed as inhibitors; Recombinant FEN1 flap cleavage, fluorescence, 15 min; P39748; further: on the % scale 0 is the no-effect control and ±100 the full control effect; nearly all actives have a fitted effect of over 65% in size
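In this screen, 50 nM flap DNA substrate was added to 10 nM FEN1 pretreated with compound for 15 min at room temperature; cleavage was followed with reads at 0 and 15 min, and Hill fitting gave concentration–response parameters.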
POLB inh: blocks human DNA polymerase beta activity. Pol beta primer extension/strand displacement, fluorescence kinetic. AID 485314. actives 1.3% (n = 340,000). Potency, µM (series often up to 114 µM), inactives show top-dose activity change, negative = inhibition, most hits filed as inhibitors. P06746; further: on the % scale 0 is the no-effect control and ±100 the full control effect
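10 nM enzyme + cpd, 15 min RT; start with substrate 50 nM final; read 0 min and after 10 min RT. Corrected, normalized data; 4-parameter Hill curve fit.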
Pol eta inh: blocks human DNA polymerase eta activity. Q9Y253. recombinant Pol eta, fluorescent DNA replication assay. Potency, µM (series often up to 114 µM), without a hit: top-dose activity change, negative = inhibition, most hits filed as inhibitors. actives 1.2% (n = 390,000). AID 588591; further: on the % scale 0 is the no-effect control and ±100 the full control effect
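Pol eta at 10 nM preincubated with compounds 15 min at room temperature; reaction started with fluorescent substrate (50 nM final) and read kinetically at 0 and 10 min.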
Pol iota inh: blocks human DNA polymerase iota activity; Q9UNA4; Potency, µM (highest dose often 115 µM), inactives show at the top dose activity, negative = inhibition, hits mostly inhibitors; actives 1% (n = 390,000); AID 588590; Pol iota fluorescent replication assay, 10 min
Target sequence (Q9UNA4 whole entry, looked up): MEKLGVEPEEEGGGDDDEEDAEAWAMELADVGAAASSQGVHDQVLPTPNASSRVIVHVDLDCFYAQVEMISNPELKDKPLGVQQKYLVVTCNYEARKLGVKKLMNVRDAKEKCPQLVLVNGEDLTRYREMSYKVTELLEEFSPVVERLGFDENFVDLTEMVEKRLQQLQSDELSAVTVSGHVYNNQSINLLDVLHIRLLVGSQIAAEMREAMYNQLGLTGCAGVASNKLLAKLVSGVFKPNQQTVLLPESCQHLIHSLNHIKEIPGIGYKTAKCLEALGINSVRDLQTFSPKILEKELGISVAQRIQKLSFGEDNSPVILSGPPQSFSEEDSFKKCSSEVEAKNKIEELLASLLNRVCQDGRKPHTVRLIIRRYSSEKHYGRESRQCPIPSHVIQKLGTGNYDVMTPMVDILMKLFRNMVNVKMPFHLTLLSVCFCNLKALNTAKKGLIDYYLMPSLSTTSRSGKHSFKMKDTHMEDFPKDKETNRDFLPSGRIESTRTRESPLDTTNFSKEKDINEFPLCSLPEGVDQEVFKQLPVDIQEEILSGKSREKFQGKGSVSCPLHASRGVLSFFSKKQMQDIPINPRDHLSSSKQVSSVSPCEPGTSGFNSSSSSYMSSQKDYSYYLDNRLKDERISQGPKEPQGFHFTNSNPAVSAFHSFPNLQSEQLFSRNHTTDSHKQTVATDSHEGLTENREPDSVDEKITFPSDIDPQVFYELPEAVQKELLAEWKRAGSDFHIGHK
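Fluorescent replication assay read twice, at 0 min and 10 min after adding 50 nM (final) substrate. Enzyme (10 nM) and compounds were first incubated 15 min at room temperature; enzyme-free buffer wells were negative controls.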
Pol kappa inh: DNA polymerase kappa (human) inhibition. Q9UBT6. purified Pol kappa, fluorescent DNA synthesis assay, 10 min. Potency, µM (series often up to 107 µM), for the others: at the highest dose activity, negative = inhibition, hits mostly inhibitors. actives 0.53% (n = 400,000). AID 588579; further: on the % scale 0 is the no-effect control and ±100 the full control effect
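Here, compound and 10 nM enzyme are combined for 15 min at room temperature; adding 50 nM substrate (final) starts DNA synthesis, tracked by fluorescence at 0 and 10 min against buffer-only wells.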
* hit, by the source's call; u = inconclusive; x = no result shown; ! = not confirmed by another sample; [ ] = another dose, or the depositor's remark. The call rests on the fitted dose curve; in most records, active means well fitted curve in the direction sought with a large enough effect; inconclusive means small, poorly fitted or top-dose-only effect, or another doubt; inactive means no such curve, though single readings can be large; an effect the other way counts as inactive or inconclusive. Potency means the concentration at half of the fitted maximal effect.

SMILES | WRN helicase inh | FEN1 inh | POLB inh | Pol eta inh | Pol iota inh | Pol kappa inh
Cn1cc(/C=C/c2ccc3ccccc3n2)c2ccccc21 | x | u | x | x | 2% | 2%
COc1cc(OC)c(NS(=O)(=O)c2ccc3c(c2)CCCN3C(C)=O)cc1Cl | x | 15% | 1% | -15% | -7% | -13%[60.1 µM]
Cc1cc(C)c(N(Cc2ccccc2)S(=O)(=O)c2ccc(OCCNC(=O)c3cc4ccccc4o3)cc2)c(C(=O)NO)c1 | x | x | x | x | x | -7%[60.1 µM]
Oc1ccc(/C=C/c2cc(O)cc(O)c2)cc1 | -13% | -16% | u | -3%[57.1 µM] | u | 14µM*!
COc1ccc(-c2cc(C(=O)N3CCCCCC3)c3ccccc3n2)c(OC)c1 | -15% | -24% | 22µM* | u | 79µM* | -39%
CSc1ccc(CCNC(=O)C2CCN(c3ncnc4c3nc3n4CCCCC3)CC2)cc1 | x | 1% | 2% | -7% | 3% | -22%
CCCCC1=CC2=CC(=O)C(C)(OC(=O)CC)C(=O)C2=CN1C(CO)CO (configuration not stated) | -1% | 11% | 13% | -14% | u | -7%
CCCCCCCCCCCC[n+]1ccc(C)c2ccccc21 | x | 35µM* | x | x | u | -11%
CCOC(=O)/C=C1\SCC(=O)N1CC(=O)c1ccc[nH]1 | -7%[11.6 µM] | -2% | 20µM* | u | u | u
CS(=O)(=O)Nc1c(O)ccc2c1CCCC2C1=NCCN1 (configuration not stated) | x | x | x | x | x | -2%[19.4 µM]
CCCC1=Nc2cc(C(=O)NCCc3ccccc3)ccc2Sc2ccc(C)cc21 | x | 79µM* | 3% | u | u | u
CC(=O)N=c1sc2ccccc2n1C | 3% | 6% | 18% | 6% | 6% | -3%
O=C(c1cnccn1)N1CCC2(CCCN(Cc3nccs3)C2)CC1 | x | x | x | x | x | 2%[60.1 µM]
O=C(CCl)c1ccc2[nH]c(=O)oc2c1 | -12%[11.6 µM] | 1% | -21% | 45µM* | u | -23%
Cc1ccc(NC(=O)c2cccc3c(=O)c4c([nH]c23)CCCC4)c(C)c1 | x | -3% | 6% | -12% | 15% | 9%
Cc1cccc(NC(=O)CN2C(=O)N/C(=C/c3ccc(C)s3)C2=O)c1 | -27% | -2% | 0% | -7% | -14% | -17%
COc1ccc(NC(=O)c2cc3c(=O)n(Cc4ccco4)ccc3nc2C)c(OC)c1 | x | -9% | 16% | 6% | -17% | -2%
Cc1cc(-c2ccccc2)c2c(=O)[nH][nH]c2n1 | -20%[57.1 µM] | -4% | 0% | -18% | 79µM* | -9%
O=C(C=Cc1ccco1)c1ccco1 | -23% | -13% | x | -1% | u | u
CC(C)CCNC(=O)c1ccc2c(c1)NC(=O)C(CS(=O)(=O)Cc1cccc(Br)c1)N2 (configuration not stated) | x | 4% | 10µM* | -19% | u | -11%
CC1=NN(c2ccc(Cl)c(C(=O)O)c2)C(=O)C1 | u | u | u | 22µM* | 1.1µM* | -42%
CC1(C)O[C@@H]2C[C@H]3[C@@H]4CCC5=CC(=O)C=C[C@]5(C)[C@H]4C(O)C[C@]3(C)[C@]2(C(=O)CO)O1 (some centres not stated) | x | x | x | x | x | -1%[19.4 µM]
O=C(Nc1nccs1)[C@@H]1CC=C[C@@H]2CCN(C3CC3)C(=O)[C@@H]21 | x | 20% | x | x | 4% | -6%
CC1=NN(c2cc(Cl)c(S(=O)(=O)O)cc2Cl)C(=O)C1 | -18% | -16% | x | 22µM* | u | u
Cc1ccc2nc(N)[nH]c(=O)c2c1Sc1ccncc1 | x | x | x | x | x | 3%[19.4 µM]
SMILES | WRN helicase inh | FEN1 inh | POLB inh | Pol eta inh | Pol iota inh | Pol kappa inh
O=C(c1ccccc1)c1ccccc1N1C(=O)C=CC1=O | 13µM* | -10% | 3% | -10% | 109% | -15%
Oc1c(N=Nc2ccccn2)ccc2ccccc12 | 56µM* | u | -1% | -26% | 49% | 0%
CCN(CC)S(=O)(=O)c1cc(-c2nn(C)c(=O)c3ccccc23)ccc1C | -25% | -11% | 45µM* | u | u | -9%
CO[C@H]1/C=C\O[C@@]2(C)Oc3c(C)c(O)c4c(O)c(c(C=NN5CCN(C6CCCC6)CC5)c(O)c4c3C2=O)NC(=O)C(C)=CC=C[C@H](C)[C@H](O)[C@@H](C)[C@@H](O)[C@@H](C)[C@H](OC(C)=O)[C@H]1C | x | u | x | x | 5% | -15%
CCOc1ccc(-c2cc(C)n3nc(C(=O)Nc4cc(Cl)ccc4O)cc3n2)cc1 | x | -20% | 7.1µM* | u | 79µM* | -69%
O=C1OC2(c3cc(I)c(O)c(I)c3Oc3c2cc(I)c(O)c3I)c2c(Cl)c(Cl)c(Cl)c(Cl)c21 | x | x | x | x | x | 7.5µM*
Cc1ccccc1Cn1ccc(NC(=O)c2cc3ncc(Br)cn3n2)n1 | -7% | -3% | 20µM* | -3% | 12% | -2%
O=C1C=CC(=O)N1c1ccc(OC(F)F)cc1 | 32µM* | -4% | -1% | -13% | 0% | -3%
Nc1ccc2c(c1)C(=O)N(c1ccc3ccccc3c1)C2=O | x | 8% | x | x | -3% | -13%
CCOC(=O)C(C(=O)OCC)c1cc(Br)c2noc3c2c1C(=O)c1ccccc1-3 | u | u | 79µM* | 8.9µM* | u | u
COc1ccc2nc(NNC(=O)c3cc(=O)c4ccccc4o3)sc2c1 | -9%[57.1 µM] | 1% | u | 79µM* | -6% | 11%
CCCCOC(=O)C1=C(C)NC(=O)NC1c1ccc([N+](=O)[O-])s1 (configuration not stated) | -17% | -14% | 0% | -27% | 89µM* | u
CCCCCCCCC[n+]1cccc2c3ccccc3ccc21 | 2% | 6% | 3% | -9% | -6% | -9%
COc1ccc(-n2nnnc2C2CCN(S(=O)(=O)c3ccc(NC(C)=O)cc3)CC2)cc1 | x | -2% | -1% | -22% | -6% | -3%
COc1cc(C(=O)Nc2cc3c(cc2C)n(C)c(=O)c(=O)n3C)cc(OC)c1OC | x | -3% | -13% | -10% | -5% | 13%
Cc1ccc(C)c(NC(=O)NNC(=O)c2cc3ccccc3cc2O)c1 | -24% | -4% | 35µM* | u | 35µM* | u
CC(=O)c1ccc(NC(=O)c2ccc(NC(=O)c3ccco3)cc2)cc1 | -3% | u | 28% | 9% | -19% | -11%
O=C1ON=C(c2ccccc2)/C1=C/c1ccco1 | u | u | 25µM* | u | 22µM* | 28µM*
COC(=O)c1ccccc1NC(=O)CCS(=O)(=O)c1ccc(Br)s1 | -2% | 0% | 0% | -13% | -11% | -6%
C=CCOc1c(Br)cc(/C=C2/C(=O)ON=C2C)cc1OC | -16%[11.6 µM] | 16% | 0% | -12% | 89µM* | -3%
Cc1[nH]n(-c2ccccc2)c(=O)c1CCO | -2% | 12% | 12% | 2% | 1% | -14%
CCC(=O)c1ccc(OCC(=O)N2CCN(S(=O)(=O)c3ccc(Cl)s3)CC2)cc1 | -20% | -13% | x | 45µM* | u | u
